Bioassay records: PubChem BioAssay, National Center for Advancing Translational Sciences (NCATS)
The list is not random: actives were taken first. Their share in the collection is about 6.7%.
PINK1 modulator: changes PINK1 expression | PINK1 immunofluorescence, high-content cytometry, 24 h | 0.2% of 410,000 active | Potency, µM (doses to about 76.6 µM), without a hit: at the highest dose activation (PINK1 increase), hits mostly activators | AID 624263; active = well fitted activation curve with a large enough effect; inconclusive = small, poorly fitted or top-dose-only effect; cell line not stated here; also: % of control where 0% means no effect; nearly all actives have a fitted effect of over 65% in size
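Cells are seeded, rested 12 hours, then given compound at five concentrations or DMSO for 24 hours. After fixation, blocking and antibody staining, PINK1 amount and mitochondrial localization are scored; CCCP serves as control.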
MCF10A rerep: induces DNA re-replication in MCF 10a normal breast cells | MCF 10A DNA re-replication, Hoechst nuclear intensity, 48 h | Potency, µM (top dose mostly 46.1 µM), inactives show at the highest dose activity, positive = re-replication, usual class: activators | 2.9% of 350,000 active | AID 624296; also: % of control where 0% means no effect; nearly all actives have a fitted effect of over 50% in size
KB-3-1 cytotox: kills parental KB-3-1 adenocarcinoma cells | KB-3-1 viability, CellTiter-Glo ATP luminescence, 72 h | Potency, µM (highest dose often 46.1 µM), actives largely listed as cytotoxic | 1.4% of 400,000 active | AID 1347075; also: % is scaled to controls: 0 for no effect and ±100 for the full control effect; nearly all actives have a fitted effect of over 60% in size
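KB-3-1 parental drug-naive adenocarcinoma cells in DMEM/10% FBS, incubated 72 h at 37 C with pin-transferred compounds across a concentration series. Viability by CellTiter-Glo luminescence; concentration-response curves fitted after normalization.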
KB-V1 MDR tox: kills drug-selected multidrug resistant KB-V1 cells; KB-V1 MDR cells viability, CellTiter-Glo, 72 h; Potency, µM (series often up to 46.1 µM), usual class: cytotoxic; 3.4% of 400,000 active; also: % is scaled to controls: 0 for no effect and ±100 for the full control effect; nearly all actives have a fitted effect of over 60% in size
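KB-V1 MDR subline cells in DMEM (phenol-red free, 10% FBS) exposed to compounds in qHTS concentration series for 72 h at 37 degrees C. Viability read by CellTiter-Glo luminescence; concentration-effect curves fitted after normalization and correction.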
SW480 rerep: induces DNA re-replication in SW480 colon adenocarcinoma cells; 1.8% of 340,000 active; Potency, µM (series often up to 46.1 µM), without a hit: at the highest dose re-replication activation, most hits filed as activators; SW480 DNA re-replication, Hoechst DNA content imaging, 48 h; also: % of control where 0% means no effect; nearly all actives have a fitted effect of over 55% in size
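Image-based read-out: total Hoechst fluorescence of nuclei (405 nm excitation, 500-530 nm emission), with hits raising the fraction of high-intensity nuclei. SW480 colon cells incubated 48 hr with compounds at 37 C.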
Active calls of the source: *; i = inactive; ? = inconclusive; nt = no result shown; ! = a repeat was not active; [ ] = dose if it differs, or a comment. Unless noted, calls follow the shape of the dose curve; as a rule, active = well fitted curve in the direction sought with a large enough effect; inconclusive = small, poorly fitted or top-dose-only effect, or another doubt; inactive = no such curve, though single readings can be large; an effect the other way counts as inactive or inconclusive. Potency is read from the fitted curve at half-maximal effect.

SMILES | PINK1 modulator | MCF10A rerep | KB-3-1 cytotox | KB-V1 MDR tox | SW480 rerep
Cc1ccc(S(=O)(=O)n2nccc2-c2c(-c3ccccc3)noc2C)cc1 | 2.5% | 11.6µM* | ? | ? | 13µM*
O=C(NC(c1ccc(Cl)cc1)c1ccsc1)C1CCN(CCOc2ccc(Cl)cc2)CC1 (configuration not stated) | 0.3% | nt | i | i | nt
CCn1cc2nc(SCc3cc(C)ccc3C)n(CCc3ccccc3)c(=O)c2n1 | 3.0% | nt | i | i | nt
C=CCn1c(SCC(=O)c2cc(C)n(C(C)COC)c2C)nc2sc(C)c(C)c2c1=O (configuration not stated) | 7.7%[38.3 µM] | 18.4µM* | i | 8.2µM* | ?
CCOc1ccccc1/C=C/c1nc2ccccc2[nH]c1=O | 10.7% | ? | i | i | 23.1µM*
CCOC(=O)c1ccccc1NC(=O)NCc1cccn1Cc1ccc(F)cc1 | 4.7% | nt | ? | i | nt
CC(/C=N/NC(=O)Cc1cccs1)=C\c1ccccc1 | 10.0% | ? | i | i | 21.3%
CCc1cccc2c(C(=O)CN3C(=O)NC4(CCCCC4)C3=O)c[nH]c12 | 9.7% | 13µM* | ? | ? | -1.3%
CCC(C)[C@@H](NC(=O)OC(C)(C)C)c1nnc(S(=O)(=O)Cc2cccc(C)c2)o1 (some centres not stated) | -4.7% | 16.4µM* | i | i | ?
COc1ccc(/C=N/NC(=O)CCn2cnc(-c3ccccc3)c2-c2ccccc2)cc1OC | 5.1% | 8.2µM* | 6.51µM* | ? | 20.6µM*
Cc1ccccc1CN1CCc2nnc(C(C)NC(=O)c3cc(F)ccc3F)n2CC1 (configuration not stated) | -0.3% | nt | nt | nt | nt
CCOCCOC(=O)c1[nH]c2c(c1C)C(=O)CC(c1cccs1)C2 (configuration not stated) | 6.7% | ? | 0.92µM* | 1.16µM* | 1.16µM*
COc1ccc(C2CN=NC23CCCc2ccccc2C3=O)cc1 (configuration not stated) | 0.8% | 18.4µM* | ? | ? | 18.4µM*
Cc1ccc(N2N=C(c3ccc(F)cc3)CC2c2ccco2)cc1 (configuration not stated) | 10.0% | 5.8µM* | i | i | ?
CC(C)Cc1ccc(S(=O)(=O)N2CCOCC2)cc1 | 4.7%[38.3 µM] | 1.0% | i | i | -11.8%
O=C1CCC(/C=C/c2ccccc2)=NN1Cc1ccccc1Cl | 7.3% | 12.8% | i | i | 1.4%
CCOC(=O)Cc1c(C)c2ccc(N(CC)CC)cc2oc1=O | 0.1% | 18.4µM* | i | ? | 14.6µM*
Cc1ccc(Cl)cc1N(C)C(=O)Cn1ncc2c([nH]c3ccccc32)c1=O | 4.3% | ? | i | i | 20.6µM*
COC(=O)c1ccc(CNC(=O)Cn2cnc3c(NCc4ccccc4)ncnc32)cc1 | 12.6% | 26.5% | ? | i | 0.3%
N#CCCn1cc(/C=C2\NC(=S)N(c3ccccc3)C2=O)c(-c2ccc(-c3ccccc3)cc2)n1 | 4.8% | 5.8µM* | ? | i | ?
Cc1ccc(C(=O)Nc2nnc(-c3ccncc3)o2)cc1 | 3.3% | 3.4% | i | i | 0.9%
COc1ccccc1CNS(=O)(=O)c1ccc(-c2cnc(C3CC3)o2)cc1 | 1.6% | ? | ? | 5.8µM*! | ?
Clc1ccc(CN2C3=NCCCN3c3ccccc32)cc1Cl | 1.5% | 16.4µM* | ? | ? | 9.9%
O=C(/C=C/c1cn(-c2ccccc2)nc1-c1ccccc1)Nc1ccc(C(=O)O)cc1 | 0.4% | ? | i | i | ?
Cc1cc(C(=O)Nc2sc3c(c2C#N)CCC(C)C3)no1 (configuration not stated) | 7.1%[38.3 µM] | 9.2µM* | ? | 11.6µM* | ?
SMILES | PINK1 modulator | MCF10A rerep | KB-3-1 cytotox | KB-V1 MDR tox | SW480 rerep
Cc1ccc(-n2nc(C)c3nc(CCC(=O)Nc4ccc(F)cc4)c(=O)n(C)c32)cc1 | -0.4% | nt | i | i | nt
CCCn1nc(C(=O)NNC(=O)c2ccc(OC(F)F)cc2)c2ccccc2c1=O | 0.4% | -9.2% | i | i | -7.3%
Cc1ccc2nc(Cl)c(/C=N/NC(=O)[C@H]3C[C@@H]3c3ccccc3)cc2c1 | 6.0% | 8.2µM* | i | i | ?
C/C(=N\NC(=O)c1nnn(-c2nonc2N)c1CN(C)c1ccccc1)c1ccccc1O | -0.3% | ? | 6.51µM* | i | 3.26µM*
Cc1ccccc1-c1cc(C(=O)Nc2sc(C(=O)OC(C)C)c(C)c2C#N)c2ccccc2n1 | 12.6µM* | ? | 5.17µM* | 8.2µM* | ?
Cc1ccc(S(=O)(=O)N(Cc2cc3ccccc3[nH]c2=O)c2cccc(C)c2)cc1 | 6.7% | ? | i | ? | 4.11µM*
O=C(Nc1ccc(OC(F)(F)F)cc1)C1CCCN(C(=O)c2ccc(Cl)cc2)C1 (configuration not stated) | 3.1% | 2.5% | ? | i | -1.5%
Cc1ccc(CNC(=O)CN(c2cccc([N+](=O)[O-])c2)S(=O)(=O)c2ccccc2)cc1 | 1.6% | -2.5% | i | i | 3.0%
CN(C)C(=O)c1ccc(-c2nc(NC3CCNCC3)c3ccccc3n2)cc1 | 2.4% | nt | nt | nt | nt
Cc1ccc(-c2cc(-c3ccc(Cl)cc3)c(C#N)c(N)n2)o1 | 9.0% | 2.91µM* | i | i | 2.59µM*
CCn1c(SCC(=O)Nc2ccc(OC)c(S(=O)(=O)N3CCCCC3)c2)nnc1C1CC1 | 1.7% | -0.7% | i | i | 1.0%
Cc1cc(Cl)ccc1NC(=O)c1cccc(NC(=O)N2CCSc3ncccc32)c1 | -1.1% | nt | i | i | nt
CC(O)CN(CCN(CC(C)O)CC(C)O)CC(C)O (configuration not stated) | nt | 1.3% | nt | nt | -5.6%
COc1cccc(Nc2nc3cc(Cl)c(Cl)cc3nc2-n2nc(C)cc2C)c1 | 1.5% | nt | i | i | nt
Cn1ncc(Cl)c1C(=O)NCc1ccc(Cl)cc1 | 3.7% | -67.5% | ? | 3.66µM* | ?
CC(C)C1C(=O)N(Cc2cn(CCC3OCCCO3)nn2)CCS(=O)(=O)N1Cc1ccc(-c2ccc(Cl)cc2)cc1 (configuration not stated) | -1.0% | nt | i | i | nt
Cc1ccc(C)c(N2N=C(C(=O)NCCN3C(=O)S/C(=C\c4cccnc4)C3=O)CCC2=O)c1 | 1.4% | 3.6% | i | i | -66.3%
CC(C)C(NC(=O)CSCc1ccc([N+](=O)[O-])cc1)C(C)C | 4.1% | ? | i | 18.4µM* | -0.5%
O=C(OCC(=O)N1CCCCCC1)c1ccc([N+](=O)[O-])cc1Cl | 0.3% | 0.82µM* | i | i | -15.6%
CCOc1ccc(C(=O)/C=C/c2cc(OC)c(OC)c(OC)c2)cc1 | -2.1% | ? | ? | ? | ?
C=CCN1C(c2cccc(C(F)(F)F)c2)=CS/C1=C(\C#N)c1nnc(N2CCOCC2)n1-c1ccccc1 | 0.8% | nt | i | i | nt
CN(C(=O)c1ccc(NC(=O)Cc2ccc(NC(=O)C3CCN(S(=O)(=O)c4cccc([N+](=O)[O-])c4)CC3)cc2)cc1)C1CCCC1 | 0.2% | -20.8% | i | i | -3.0%
O=C(O)C1C(c2ccccc2)=C1c1ccc(Br)cc1 (configuration not stated) | -1.5% | nt | i | i | nt
CCCC(=O)Nc1ccc(C(=O)N/N=C/c2ccc([N+](=O)[O-])o2)cc1 | ? | 3.26µM* | ? | i | 16.4µM*
O=C(Nc1ccc(OC(F)F)cc1)c1cc(S(=O)(=O)N2CCOCC2)ccc1N1CCCC1 | -0.3% | -3.3% | i | 9.2µM* | -2.4%
